Experimental data reported in PubChem BioAssay AID720706 (Broad Institute, 2013).
The whole screen tested about 350,000 compounds, of which about 5,500 (1.6%) were called active.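 The calls were made as follows: active = significant combined selectivity score with lowered wild-type GFP, culture density cut under 30%, mutant RFP and density less affected; inactive = any of these conditions unmet.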 This excerpt belongs to a sample that is enriched for actives.

assay: reduced GFP signal of wild-type E. coli, primary screen, bacterial rRNA inhibitor project, GFP/RFP fluorescence, OD600, single point (AID 720706); details: E. coli WT GFP vs humanized-ribosome RFP mutants, 24 h; GFP signal change (wild-type ribosome): stronger effect = lower value, DMSO median 0, no signal -100; OD600 change: measured here: OD600 growth, DMSO median 0, no signal -100; RFP signal change: measured here: RFP humanized mutant strains, DMSO median 0, no signal -100, concentration not given here

| SMILES | GFP signal change (wild-type ribosome) | OD600 change | RFP signal change |
| --- | --- | --- | --- |
| CNC[C@@H]1Oc2ccc(NS(=O)(=O)c3c(C)noc3C)cc2CC(=O)N([C@@H](C)CO)C[C@@H]1C | 1.9% (inactive) | 3.17% | 1.62% |
| CCCNC(=O)N1C[C@H](C)[C@@H](OC)CN(C)C(=O)c2ccc(NS(=O)(=O)CC(F)(F)F)cc2OC[C@@H]1C | -0.684% (inactive) | 1.48% | -1.07% |
| O=C(CCCN1CCc2[nH]c3ccc(F)cc3c2C1)c1ccc(F)cc1 | -28.2% (active) | -21.9% | 3.29% |
| O=S(=O)(c1ccccc1)N1CCc2ccccc21 | 3.46% (inactive) | 1.07% | 1.3% |
| O=C(c1cccs1)N(Cc1cc2ccccc2[nH]c1=O)CC1CCCO1 (stereo unspecified) | -0.275% (inactive) | -2.27% | -1.32% |
| CCCN(C)C[C@@H]1OCCCC[C@@H](C)Oc2ccc(NC(=O)CCCN(C)C)cc2C(=O)N([C@H](C)CO)C[C@@H]1C | -2.58% (inactive) | 6.85% | -0.525% |
| FC(F)Oc1ccc(NC(=S)NCc2ccco2)cc1Cl | -29.1% (active) | -8.22% | 5.68% |
| COc1ccc(-c2nc(CCNC(=O)c3ccc(Br)o3)cs2)cc1 | -22.8% (inactive) | -75.5% | -22.8% |
| Cc1nn(-c2ccccc2)c(Cl)c1/C=C/C(=O)c1ccc(O)cc1 | -25.9% (active) | -19.6% | -0.656% |
| C[C@@H]1CN([C@@H](C)CO)S(=O)(=O)c2ccc(Br)cc2O[C@H]1CN(C)S(=O)(=O)c1ccccc1 | -30.9% (inactive) | -59.2% | 14% |
| Cc1cccc(NS(=O)(=O)c2ccc(-c3cnc(C4CC4)o3)cc2)c1 | -8.12% (inactive) | -53.1% | 16.8% |
| CC(C)NC(=O)Nc1ccc2c(c1)CC(=O)N(C)C[C@@H](C)[C@@H](CN(C)C(=O)OC(C)(C)C)O2 | 2.38% (inactive) | 4.01% | 0.746% |
| Cc1cc(NC(=O)Nc2ccc(Cl)cc2)n(-c2ccccc2)n1 | -29.1% (inactive) | -32.4% | 2.41% |
| Cc1nn(-c2ccccc2)c(C)c1/C=C/C(=O)OC(C)C(N)=O (stereo unspecified) | 0.439% (inactive) | -2.9% | -0.31% |
| Cc1nnc(SCC(=O)Nc2cccc(N)c2)n1-c1ccccc1 | 6.38% (inactive) | 12% | 4.46% |
| CC(C)NC(=O)Nc1ccc2c(c1)C(=O)N([C@@H](C)CO)C[C@H](C)[C@H](CN(C)C(=O)Nc1ccc(F)cc1)OCCCC[C@@H](C)O2 | 9.43% (inactive) | 11.5% | -1.2% |

| SMILES | GFP signal change (wild-type ribosome) | OD600 change | RFP signal change |
| --- | --- | --- | --- |
| COCCn1c(=O)[nH]c(=O)c2cc(C(=O)c3cc(OC)ccc3O)cnc21 | -0.725% (inactive) | -0.37% | 12.8% |
| CC(C)NC(=O)N(C)C[C@H]1Oc2ccc(N)cc2C(=O)N(C)C[C@@H]1C | 0.734% (inactive) | 6.88% | -0.42% |
| CC(C)NC(=O)Nc1ccc2c(c1)C(=O)N([C@@H](C)CO)C[C@@H](C)[C@H](CN(C)Cc1ccc(Cl)c(Cl)c1)O2 | -11.4% (inactive) | -58.1% | 26% |
| N#Cc1cccc(-c2ccc(C3[C@@H]4CNC[C@H]3N4)cc2)c1 (stereo partly specified) | -0.575% (inactive) | 6.2% | 2% |
| O=C(C[C@H]1C[C@@H]2c3cc(NS(=O)(=O)c4ccc(F)cc4)ccc3O[C@@H]2[C@H](CO)O1)NCc1cccc(F)c1 | 0.64% (inactive) | -2.85% | 2.59% |
| COC(=O)C1=C(C)N(Cc2ccc(C(F)(F)F)cc2)C(=NCc2ccccc2)NC1c1ccccc1C(F)(F)F (stereo unspecified) | -44.7% (inactive) | -75.3% | -10.2% |
| CNC(=O)c1cccc2nc3ccccc3nc12 | -23.6% (active) | -17.7% | -6.61% |
| Cc1[nH]c2ccccc2c1/C=C(/C#N)C(=O)NC(C)C | -4.98% (inactive) | 5.32% | -3.18% |
| COc1ccccc1C(=O)NCCn1cc(SCC(=O)NCc2ccco2)c2ccccc21 | -24.1% (active) | -15.6% | 1.51% |
| COc1ccc(-n2cc(CN(C)Cc3n[nH]c(=O)[nH]3)c(-c3cccc(F)c3)n2)cc1 | -10.8% (inactive) | -14.6% | -0.58% |
| C[C@H]1CN([C@@H](C)CO)C(=O)c2cc(NC(=O)Nc3ccc4c(c3)OCO4)ccc2O[C@H]1CN(C)S(=O)(=O)c1ccc(F)cc1 | -3.35% (inactive) | -0.035% | 3.46% |
| C[C@@H]1CN([C@H](C)CO)C(=O)Cc2cc(NS(=O)(=O)c3cn(C)cn3)ccc2O[C@@H]1CN(C)C(=O)Nc1ccccc1 | 6.08% (inactive) | 7.32% | -1.29% |
| O=S(=O)(NCCOc1cccc2cccnc12)c1ccc(F)cc1 | -21.1% (active) | -16% | 1.43% |
| COc1ccc(CN(C)C[C@@H]2Oc3ccc(NC(=O)NC(C)C)cc3C(=O)N([C@@H](C)CO)C[C@H]2C)cc1 | 1.14% (inactive) | 10.5% | -0.455% |
| N#CCC(=O)N/N=C/c1cn(Cc2ccc3ccccc3c2)c2ccccc12 | 1.46% (inactive) | -2.06% | 0.715% |
| CC(C)n1c(=S)[nH]c2cc(C(F)(F)F)ccc21 | -0.904% (inactive) | -3.6% | -3.06% |
